The list is not random: actives were taken first. Their share in the collection is about 9.2%.
Rab9 promoter act = activators of Rab9 promoter; AID 485297; Potency, µM (series often up to 9.22 µM), for the others: at the highest dose activation, negative = inhibition, usual class: activators; 320,000 tested, 2.8% active; Huh7 Rab9 promoter-luciferase reporter, luminescence, 24 h; further: % of control where 0% means no effect; nearly all actives have a fitted effect of over 60% in size
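Huh7 cells stably carrying Rab9 promoter–luciferase reporter, plated 1500 cells/well, compound added after 2 h and incubated 24 h at 37 °C; luciferase luminescence then read after 10 min with detection reagent.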
NPC1 promoter act = activates the NPC1 promoter; Huh7 NPC1 promoter luciferase reporter, 24 h; Potency, µM (series often up to 9.22 µM), inactives show at the highest dose activation, actives largely listed as activators; 320,000 tested, 2.4% active; AID 485313; further: % of control where 0% means no effect; nearly all actives have a fitted effect of over 60% in size
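NPC1 promoter–luciferase Huh7 cells; 24 h compound; luminescence.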
FLuc modulator = firefly luciferase modulation, counter-screen for miR-21 project. purified FLuc, Km substrates, luminescence inhibition. Potency, µM (doses to about 57.5 µM), for inactives: at the top dose activity change, negative = inhibition, most hits filed as inhibitors. 360,000 tested, 6.9% active;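 further: plate controls were vehicle for no effect and reference inhibitor for full effect; nearly all actives have a fitted effect of over 55% in size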
Target sequence (P08659 whole entry, looked up): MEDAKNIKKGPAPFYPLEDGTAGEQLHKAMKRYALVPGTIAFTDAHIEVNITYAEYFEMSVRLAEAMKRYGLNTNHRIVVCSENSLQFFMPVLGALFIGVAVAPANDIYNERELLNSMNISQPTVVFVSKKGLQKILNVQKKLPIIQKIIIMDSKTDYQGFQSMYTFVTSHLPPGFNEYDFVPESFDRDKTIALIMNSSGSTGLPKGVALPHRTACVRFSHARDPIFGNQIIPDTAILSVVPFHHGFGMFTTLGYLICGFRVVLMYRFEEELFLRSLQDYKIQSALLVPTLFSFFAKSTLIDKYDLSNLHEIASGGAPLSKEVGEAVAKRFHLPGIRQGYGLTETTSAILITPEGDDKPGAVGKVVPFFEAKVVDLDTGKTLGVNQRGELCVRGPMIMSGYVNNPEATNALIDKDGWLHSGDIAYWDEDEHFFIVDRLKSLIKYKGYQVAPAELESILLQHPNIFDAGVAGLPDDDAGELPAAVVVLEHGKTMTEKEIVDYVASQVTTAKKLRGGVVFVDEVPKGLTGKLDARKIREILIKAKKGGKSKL
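Biochemical qHTS of compounds, final roughly 60 µM downward over six points, against 10 nM purified firefly luciferase using Km concentrations of substrates (10 uM D-luciferin, 10 uM ATP) in Tris acetate pH 7.5 buffer; luminescence output.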
ELG1 genotoxic = induces genotoxicity in HEK293T cells with luciferase-tagged ELG1. HEK293T ELG1-luciferase reporter, luminescence, 16 h. AID 504466. 330,000 tested, 1.3% active. Potency, µM (highest dose often 46 µM), inactives show top-dose activity change, positive = activation, hits mostly activators; further: % of control where 0% means no effect; nearly all actives have a fitted effect of over 60% in size
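ELG1-luciferase HEK293T cells, 2,000/well; compound pinned in; 16 hr, 37 °C, 5% CO2; ONE-Glo, 30 min RT; luminescence on CCD imager.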
ELG1 repair inh = inhibitors of ELG1-dependent DNA repair in HEK293T cells; HEK293T ELG1-luciferase reporter, luminescence, 16 h; DNA damage induced by 5-fluorouridine; Potency, µM (doses to about 46.1 µM), for the others: at the top dose activity change, negative = inhibition, hits mostly inhibitors; 330,000 tested, 2.3% active; further: on the % scale 0 is the no-effect control and ±100 the full control effect; nearly all actives have a fitted effect of over 55% in size
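Quantitative HTS, concentration-response format. 2,000 cells/well co-treated with 5-fluorouridine and compound, 16 hr in 5% CO2 at 37 °C; ONE-Glo luminescence read after 30 min.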
SMN2 splice up = increases expression of the SMN2 splice variant. HEK293 SMN2-luciferase splicing reporter, luminescence, 30-36 h. Potency, µM (highest dose often 46.1 µM), inactives show at the top dose activity change, positive = activation, usual class: activators. AID 1458. 210,000 tested, 2.8% active; further: % of control where 0% means no effect; nearly all actives have a fitted effect of over 55% in size
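HEK293 cells carry an SMN2 […]–luciferase reporter in which exon 7 inclusion puts luciferase in frame. Cells were plated 10-12 h before compound addition, then incubated 30-36 h at 37C. ONE-Glo luminescence was read; sodium butyrate at 4.5 mM final served as control.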
Starred values were filed as active, the others as inactive; ? = inconclusive; . = not tested or not shown; [ ] = dose if it differs, or a comment. The call rests on the fitted dose curve; in most records, active means well fitted curve in the direction sought with a large enough effect; inconclusive means small, poorly fitted or top-dose-only effect, or another doubt; inactive means no such curve, though single readings can be large; an effect the other way counts as inactive or inconclusive. Potency means the concentration at half of the fitted maximal effect.

SMILES	Rab9 promoter act	NPC1 promoter act	FLuc modulator	ELG1 genotoxic	ELG1 repair inh	SMN2 splice up
COc1ccc(-c2nc(CSCC(=O)NCc3ccc4c(c3)OCO4)c(C)o2)cc1	1%	-1%	27µM*	-6%	?	-17%
CC(/C=N/NC(=O)NC1CCCCC1)=C\c1ccccc1	18%	14%	?	10%	6%	24%
CCOc1ccc(OCCC(=O)OCC(=O)Nc2ccc3c(c2)OCCO3)cc1	-5%	-2%	?	-1%	6%	.
Cc1ccc(C(=O)CCC(=O)NC2CCCC(C)C2C)cc1 (stereo unspecified)	-23%	0%	3%	-2%	15%	.
COc1cc(/C=N/NC(=O)c2cc(-c3c(C)nn(-c4ccccc4)c3C)n[nH]2)ccc1O	20%	6%	?	-9%	?	.
Cc1ccc2c(c1)COc1c3ccc(C(=O)N[C@@H](C)CO)cc3nn1-2	2.2µM*	1.6µM*	3.4µM*	?	?	.
COc1ccc(S(=O)(=O)N2CCc3ccccc32)cc1[N+](=O)[O-]	-10%	-1%	1%	-7%	6.5µM*	.
COc1ccccc1NS(=O)(=O)c1cccc(C(=O)N/N=C/c2ccccc2OCC(=O)O)c1	2%	-4%	-5%	10%	-12%	17%
CCC(/C=N/NC(=O)C(N)=O)CC	-4%	-3%	4%	-2%	7%	3%
COc1ccc(NC(=O)c2oc3ccccc3c2NC(=O)c2cc(=O)c3c(C)cc(C)cc3o2)cc1	.	.	5%	.	.	-4%
Cc1ccc(-c2nc3sc(CCNC(=O)c4ccco4)c(C)n3n2)cc1	.	.	13µM*	.	.	.
COc1cccc(COC(=O)c2cc(=O)[nH]c3ccc(S(=O)(=O)N4CCOCC4)cc23)c1OC	1%	1%	1%	-1%	-13%	.
O=C1CCCc2nc3c(cc21)C(O)Oc1c-3ccc2ccccc12 (stereo unspecified)	1.1µM*	3.2µM*	-11%	?	?	25%
CCOc1ccc(NC(=O)CCn2c(=O)c3cccn3c3cccnc32)cc1	.	.	0%	.	.	.
O=C(CCc1nnc(-c2ccsc2)o1)N1CCc2c(Cl)cccc2C1	?	19%	17µM*	?	?	.
Fc1ccc2c(Cl)c(-c3nnc(-c4cccs4)o3)sc2c1	0.56µM*	1.4µM*	0.19µM*	0.65µM*	?	4.5µM*
COc1ccc(Br)c(C(=O)Nc2ccc(F)cc2)c1	-2%	-3%	-2%	2%	13%	.
CC(C)CC(=O)n1nc(-c2ccco2)nc1NCc1ccc(Cl)cc1	.	.	3%	.	.	2%
COc1ccccc1C(=O)NCCn1cc(SCC(=O)Nc2cc(C)on2)c2ccccc21	-1%	-3%	?	-9%	23µM*	-38%
Cc1cc(C(=O)CSc2ccc3c(c2)OCCO3)c(C)n1C1CC1	2.8µM*	?	11µM*	?	?	?
Cc1cc(C(=O)COC(=O)c2ccc(NC(=O)CC#N)cc2)c(C)n1C1CC1	4µM*	?	13µM*	18%	?	.
Cc1ccc(C(C)C)c(OCc2ccc(C(=O)Nc3ccc(S(N)(=O)=O)cc3C)o2)c1	.	.	-13%	.	.	-21%
O=c1c2c3c(sc2nc2n1CCCC2)CCC3	7%	2%	0%	3%	5%	13%
Nc1c(-c2ccccc2)c(CN2CCOCC2)nn1-c1ccccc1	3%	2%	0%	2%	-2%	5%
CN1C(=O)/C(=C/c2ccc3c(c2)OCO3)N=C1c1ccccc1	-2%	0%	4.8µM*	-2%	-5%	8%

From PubChem
